Compound activity from PubChem BioAssay.
DT40 TDP1 no CPT = qHTS for Inhibitors of human tyrosyl-DNA phosphodiesterase 1 (TDP1): qHTS in cells in absence of CPT. AID 686978, 2013. Potency, µM (highest dose often 46.2 µM), actives largely listed as inhibitors. DT40 Tdp1-/- hTDP1 cells, no CPT, ATP luminescence, 48 h. 420,000 compounds, 15% hits; note: nearly all actives have a fitted effect of over 55% in size
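Compound effects on proliferation are scored in DT40 Tdp1-/-;hTDP1 cells in the absence of CPT. ATP levels (CellTiter-Glo luminescence) are recorded after a ≥48 hr, 37 °C incubation.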
TDP1 cell CPT = DT40-hTDP1 cell growth loss with CPT; chicken DT40 Tdp1-/-;hTDP1 cells + 20 nM CPT, ATP luminescence, 48 h; Potency, µM (titrated, usually from 46.2 µM), hits mostly inhibitors; 420,000 compounds, 12% hits; note: nearly all actives have a fitted effect of over 55% in size
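Chicken DT40 Tdp1-/- cells complemented with human TDP1, 400 cells/well, exposed to compounds plus 20 nM camptothecin for at least 48 h at 37 C; viability read as ATP content by CellTiter-Glo luminescence.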
RORgamma inh = blocks mouse ROR gamma transcriptional activity; Drosophila S2 Gal4-RORgamma UAS-luciferase reporter, 20 h; Potency, µM (doses to about 53.6 µM), hits mostly inhibitors; 310,000 compounds, 5.4% hits; AID 2551; note: nearly all actives have a fitted effect of over 60% in size
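Read-out: Photinus luciferase luminescence; inhibitors lower reporter signal. Insect Schneider cells with Gal4-ROR gamma fusion under metallothionein promoter, UAS reporter; 700 uM final copper sulfate induction, 20 hr, ambient temperature.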
TDP1 block = TDP1 (human) enzyme inhibition; Potency, µM (top dose mostly 130 µM), most hits filed as inhibitors; Q9NUW8; recombinant TDP1, AlphaScreen DNA substrate cleavage; AID 485290; 350,000 compounds, 0.28% hits; note: nearly all actives have a fitted effect of over 40% in size
Target sequence (Q9NUW8 whole entry, looked up): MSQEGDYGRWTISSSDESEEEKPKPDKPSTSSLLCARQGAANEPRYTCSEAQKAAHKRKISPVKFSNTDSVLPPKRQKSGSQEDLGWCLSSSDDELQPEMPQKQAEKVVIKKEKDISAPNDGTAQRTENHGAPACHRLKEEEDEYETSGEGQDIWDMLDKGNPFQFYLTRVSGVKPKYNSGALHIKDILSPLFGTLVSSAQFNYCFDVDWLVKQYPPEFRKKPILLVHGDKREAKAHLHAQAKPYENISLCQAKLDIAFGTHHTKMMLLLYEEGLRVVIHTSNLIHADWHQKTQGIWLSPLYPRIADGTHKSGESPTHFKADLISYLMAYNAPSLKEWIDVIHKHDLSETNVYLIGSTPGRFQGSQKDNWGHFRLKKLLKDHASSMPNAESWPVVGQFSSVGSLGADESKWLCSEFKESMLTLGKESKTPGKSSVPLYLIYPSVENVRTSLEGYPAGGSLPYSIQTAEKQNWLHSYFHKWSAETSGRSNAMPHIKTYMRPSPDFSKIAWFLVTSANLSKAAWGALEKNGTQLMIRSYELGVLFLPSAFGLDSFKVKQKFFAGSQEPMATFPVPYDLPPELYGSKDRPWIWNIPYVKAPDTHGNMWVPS
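Enzyme-compound mixtures sat 15 min at room temperature, followed by a 5 min reaction with 15 nM final substrate and 10 min with AlphaScreen beads. Recombinant human Tdp1 was used at 1 nM final.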
Gal4-VP16 FLuc = counter-screen for ROR gamma inhibitors: Gal4-VP16 reporter; Drosophila S2 Gal4-VP16 UAS-luciferase, luminescence, 20 h; Potency, µM (doses to about 53.6 µM), most hits filed as inhibitors; 310,000 compounds, 3.5% hits;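 note: Gal4-VP16 expression switched on by copper sulfate through the metallothionein promoter; nearly all actives have a fitted effect of over 50% in size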
A number is an active result; . = inactive; ? = inconclusive; / = no result given; [ ] = dose if it differs, or a comment. An excerpt weighted towards active compounds, which were near 19% of everything screened. Calls come from the whole dose curve; as a rule, active = well fitted curve in the direction sought with a large enough effect; inconclusive = small, poorly fitted or top-dose-only effect, or another doubt; inactive = no such curve, though single readings can be large; an effect the other way counts as inactive or inconclusive.

SMILES	DT40 TDP1 no CPT	TDP1 cell CPT	RORgamma inh	TDP1 block	Gal4-VP16 FLuc
CCNC(=O)[C@H]1O[C@@H](n2cnc3c(N)ncnc32)[C@H](O)[C@H]1O	/	/	/	.	/
CC(C)N1CC=C(c2c[nH]c3ccccc23)CC1	4.6µM	7.3µM	?	.	.
CC(C)c1ccc(C2NCc3ccccc3-n3cccc32)cc1 (centres undefined)	21µM	?	.	/	?
CCCCn1c(C)c(C(=O)OCC)c2c(CN3CCCC3)c(O)ccc21	11.6µM	18.4µM	.	/	.
C[C@]12CC[C@H]3[C@@H](C[C@H](F)C4=CC(=O)CC[C@@]43C)[C@@H]1CC[C@@H]2O	?	?	/	.	/
CCC(=NCCc1ccccc1)c1c(O)n(C)c(=O)n(C)c1=O	8.2µM	?	.	/	?
CCCCn1c(=O)c(C(=O)Nc2ccccn2)c(O)c2ccccc21	4.1µM	3.3µM	.	/	.
Cc1ccsc1C(=O)C1CCCN(Cc2cnc(N(C)C)s2)C1 (centres undefined)	/	/	?	.	.
CC1=CC(=O)OC2CC3OC4C[C@@H](C)C5OC6CC7O[C@]8(C)C/C=C\C9OC%10CC%11OC(CC(C)CO)CC(O)[C@]%11(C)OC%10CC9OC8C[C@]7(C)O[C@]6(C)CCC5OC4C[C@]3(C)OC12 (some centres undefined)	21µM	18µM	.	.	.
COC(=O)C(C)NC(=S)N1CC2C[C@@H](C1)Cn1c2cccc1=O (some centres undefined)	.	.	.	/	.
CCCCC(=O)N/N=C/c1c(O)n(C2CC2)c(=S)[nH]c1=O	.	.	.	.	.
CCC1(c2ccccc2)CCC(=O)NC1=O (centres undefined)	.	.	.	.	.
CCC(=O)Oc1ccc(C(=O)Nc2cccc(C(=O)c3ccccc3)c2)cc1	?	?	.	.	.
CCOc1ccc(CCNC(=O)c2cc3c(-c4ccc(OC)c(OC)c4)nn(C)c3s2)cc1OCC	3.7µM	4.1µM	/	.	/
CCCCn1c(=O)c(C(=O)Nc2ccc(C)cn2)c(O)c2ccccc21	9.2µM	13µM	.[1.91 µM]	/	.
CCOc1ccc(NC(=O)c2c(C)nn(Cc3ccccc3)c2Cl)cc1	.	.	.	.	.
O=[N+]([O-])c1cc(Cl)c(O)c(-[n+]2c(-c3ccccc3)cc(-c3ccccc3)cc2-c2ccccc2)c1	8.2µM	13µM	.	/	.
Cc1ccc(C(O)(C(=O)OC(C)C)C(O)c2ccccc2)cc1 (centres undefined)	?	.	/	/	/
Cc1ccc2c(c1)C1CN(C)CCC1N2C(=O)Cc1cccs1 (centres undefined)	.	.	.	.	.
O=C(c1ccco1)c1cn(Cc2ccccc2)c2ccccc12	?	.	.	.	.
COc1ccc2c(c1OC)C(=O)OC2c1c(O)n(C2CCCCC2)c(=O)[nH]c1=O (centres undefined)	.	.	.	.	.
O=C(Nc1ccc2nc(-c3cccs3)c(-c3cccs3)nc2c1)NC1CC1	18µM	?	?	.	?
O=C(COc1ccc2ccccc2c1)N1CCN(C2CCN(Cc3ccccc3)CC2)CC1	?	16µM	.	.	.
CCc1c(C)nc(N)nc1N1N=C1SCC(N)=O	.	.	.	.	.
COc1ccc(CCNCc2ccc(Br)cc2)cc1OC	?	21µM	.	/	.
C=CCNC(=S)/N=C/c1c(O)[nH]c(=O)[nH]c1=O	.	.	.	.	.
CN1CCN(c2ccccc2NC(=O)c2ccc(-c3ccc(Cl)c(Cl)c3)o2)CC1	?	18µM	.	.	.
